These results are taken from PubChem BioAssay (NCI).

The panel holds about 83,000 compounds, 20% with a hit somewhere; the sample as a whole holds those more often.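 Assay: single dose, 48 h. Readout: percent growth (0 = no net growth; negative = cell death). Active: <10.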 Values without a mark were called inactive. The source made the active and inactive calls.

Some test systems named below: NCI-H23 lung; NCI-H226 lung; NCI-H322M lung; HOP-62 NSCLC; NCI-H460 lung; NCI-H522 lung; A549/ATCC NSCLC; 786-0 renal; COLO 205 colon; DU-145 prostate; K-562 leukemia; MALME-3M melanoma; MDA-MB-231 breast; RXF 393 renal; SF-268 CNS; SF-295 CNS; SF-539 CNS; UACC-257 melanoma; M14 melanoma; HCT-15 colon.
What all share (assay): NCI-60 one-dose screen, 48 h (100 = growth as untreated, 0 = no growth, -100 = all killed)
Conditions in all cases: 10 µM

As to `O=C(Nc1cccc(Cl)c1)Nc1nccs1`, the growth is 94.7% in the test on NCI-H23 lung; 99.6% with NCI-H226 lung; 92.6% in the test on NCI-H322M lung; 94.6% with HOP-62 NSCLC; 98.9% in the test with NCI-H460 lung; 7.88% (active) in the test with NCI-H522 lung. For the same compound, the growth is 28.6% in the test on A549/ATCC NSCLC; 95.6% in the test on 786-0 renal; 126% in the test with COLO 205 colon; 114% with DU-145 prostate; 85.8% in the test on K-562 leukemia; 93.5% with MALME-3M melanoma. Further, the growth is 93.2% in the test on MDA-MB-231 breast; 103% with RXF 393 renal; 107% in the test on SF-268 CNS; 97.6% in the test on SF-295 CNS; 88.4% in the test with SF-539 CNS; -10.8% (active) with UACC-257 melanoma. Also, the growth was 89.3% in the test with M14 melanoma and 86.2% with HCT-15 colon.
On to `COc1cc(-c2cc(/C=C/C(=O)c3ccc(N)cc3)[nH]n2)cc(OC)c1OC`, for which the growth in the test on NCI-H23 lung is 24.6%; in the test on NCI-H226 lung it was 51.8%; with NCI-H322M lung it was 11.4%; in the test on HOP-62 NSCLC, 23.9%; in the test on NCI-H460 lung, -28.9% (active); in the test with NCI-H522 lung it was 10.8%. Also, the growth was 1.29% (active) with A549/ATCC NSCLC; -28.9% (active) with 786-0 renal; -45% (active) with COLO 205 colon; 7.2% (active) with DU-145 prostate; 10.9% in the test with K-562 leukemia; 58.3% in the test on MALME-3M melanoma. The growth in the test on MDA-MB-231 breast was -2.03% (active); with RXF 393 renal it was -23.2% (active); in the test with SF-268 CNS, -9.2% (active); in the test on SF-295 CNS, 22.9%; in the test on SF-539 CNS, -64.1% (active); in the test with UACC-257 melanoma it was 29.2%. The values for the growth with M14 melanoma and in the test with HCT-15 colon were 34.8% and -22.3% (active), respectively.
As to `O=C(O)CCCCSc1ncnc2nc[nH]c12`, the growth with NCI-H23 lung is 103%; with NCI-H226 lung, 98.6%; in the test on NCI-H322M lung, 90.2%; in the test with HOP-62 NSCLC it was 96.7%; with NCI-H460 lung, 109%; with NCI-H522 lung it was 84.1%. Moreover, the growth in the test with A549/ATCC NSCLC was 101%; with 786-0 renal it was 97.2%; in the test on COLO 205 colon, 103%; in the test with DU-145 prostate, 101%; with K-562 leukemia, 102%; in the test with MALME-3M melanoma, 96.2%. Also, the growth is 113% with MDA-MB-231 breast; 105% with RXF 393 renal; 98.9% in the test with SF-268 CNS; 101% with SF-295 CNS; 102% in the test with SF-539 CNS; 99.6% in the test with UACC-257 melanoma. Besides, the growth in the test on M14 melanoma is 103%; in the test with HCT-15 colon it was 102%.
Turning to `CN(C)c1ccc(/C=C/C=N/NC(=O)c2cc(O)c(O)c(O)c2)cc1`, the growth in the test with NCI-H23 lung is 99.6%; in the test on NCI-H226 lung it was 101%; in the test on NCI-H322M lung, 93.7%; in the test with HOP-62 NSCLC, 103%; in the test on NCI-H460 lung, 107%; in the test with NCI-H522 lung it was -31.8% (active). The growth was 98% with A549/ATCC NSCLC; 103% with 786-0 renal; 94.1% in the test with COLO 205 colon; 109% in the test on DU-145 prostate; 27.1% in the test on K-562 leukemia; 88.9% with MALME-3M melanoma. Besides, the growth with MDA-MB-231 breast is 85.4%; with RXF 393 renal, 99.4%; in the test on SF-268 CNS it was 94.6%; in the test with SF-295 CNS, 103%; with SF-539 CNS, 89.8%; in the test with UACC-257 melanoma, 92.8%. The growth with M14 melanoma was 96.9%; in the test on HCT-15 colon, 94.2%.
Turning to `O=C(Nc1ccc(CO)cc1)c1ccccc1Nc1ccnc(C(F)(F)F)c1`, the growth with NCI-H23 lung is 96.5%; in the test with NCI-H226 lung, 105%; in the test on NCI-H322M lung, 113%; with HOP-62 NSCLC it was 95.4%; in the test on NCI-H460 lung it was 103%; in the test on NCI-H522 lung, 93.7%. The growth is 99.5% with A549/ATCC NSCLC; 102% in the test with 786-0 renal; 104% in the test on COLO 205 colon; 106% in the test with DU-145 prostate; 93.7% in the test with K-562 leukemia; 92.5% in the test on MALME-3M melanoma. Besides, the growth with MDA-MB-231 breast was 96.9%; with RXF 393 renal, 120%; in the test on SF-268 CNS, 99.3%; in the test with SF-295 CNS, 111%; in the test on SF-539 CNS, 101%; in the test with UACC-257 melanoma, 102%. The growth was 99.8% in the test on M14 melanoma and 103% with HCT-15 colon.
As to `CN(C)Cc1cn(-c2ncc(-c3ccc(C(F)(F)F)cc3)c(NC3CCCCCC3)n2)nn1`, the growth in the test with NCI-H23 lung was 95.6%; in the test with NCI-H226 lung, 88.8%; with NCI-H322M lung, 88.3%; in the test on HOP-62 NSCLC, 94.2%; with NCI-H460 lung it was 93.4%; in the test with NCI-H522 lung it was 73.5%. For the same compound, the growth with A549/ATCC NSCLC was 95.2%; with 786-0 renal it was 90.4%; with COLO 205 colon it was 70.9%; in the test with DU-145 prostate it was 89.3%; in the test on K-562 leukemia it was 38.2%; with MALME-3M melanoma, 73.5%. Also, the growth in the test with MDA-MB-231 breast is 89.5%; in the test with RXF 393 renal it was 93.6%; with SF-268 CNS, 88.5%; in the test with SF-295 CNS, 94.3%; in the test on SF-539 CNS it was 99.3%; in the test with UACC-257 melanoma, 82.8%. Besides, the growth in the test with M14 melanoma is 84.5%; in the test on HCT-15 colon, 94.1%.
For `Cc1cccc2c1O/C(=C\c1ccc([N+](=O)[O-])o1)C2=O`, the growth was -39.8% (active) in the test with NCI-H23 lung; -57.8% (active) in the test on NCI-H226 lung; 37.9% in the test on NCI-H322M lung; -25.6% (active) with HOP-62 NSCLC; -58.5% (active) in the test on NCI-H460 lung; -77.4% (active) in the test on NCI-H522 lung. In addition, the growth in the test with A549/ATCC NSCLC is -12.2% (active); in the test on 786-0 renal it was -39.5% (active); in the test on COLO 205 colon it was -84.3% (active); in the test on DU-145 prostate, -62.7% (active); in the test with K-562 leukemia it was -44.2% (active); in the test with MALME-3M melanoma, -32.4% (active). Also, the growth with MDA-MB-231 breast is -47.3% (active); in the test on RXF 393 renal, -80.8% (active); in the test on SF-268 CNS, -39.8% (active); in the test with SF-295 CNS, 31.1%; in the test on SF-539 CNS it was -59.2% (active); with UACC-257 melanoma, -65% (active). In addition, the growth in the test on M14 melanoma is -54.1% (active); in the test with HCT-15 colon, -55.2% (active).
